{"source": "the supplement of paper PMC6555819"}
{"system": "VDR:RXRa (NR concentration 270 nM, RXRa partner concentration 90 nM)", "experiment": "PBM binding z-score (relative to random genomic background probes); higher = stronger binding; sequences stand for … in GC…GCGATTGACAGCGTAGAATGAAGG", "description": "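Protein-binding microarray (Agilent 4x180K custom design, double-stranded 60-nt probes: 5' GC cap, 34-nt variable region, 24-nt constant primer region; full probe sequence given). Purified or IVT nuclear receptor:RXRα heterodimers (3:1 NR:RXRα, mostly 270:90 nM) or homodimers were incubated for 1 h in PBS with 2% milk and no ligand, then detected with Alexa488 antibodies. Fluorescence from o1-orientation probes (~5 replicates averaged) was converted to z-scores against 500 random hg19 background probes. Variable regions are seed direct-repeat (DR0–DR5) sites, all their single-nucleotide variants and half-site ablations.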"}
{"sequence": "CCTGACAGGTGAAAGGTAACTCAGTCTGGTACGC", "PBM binding z-score": 0.319}
{"sequence": "ACAAACAGGTGAGTGAAGGTAACTCAGCTGGACG", "PBM binding z-score": -0.124}
{"sequence": "CTCGAGAGGTCGTGCTCAGGTGAGTATACCAAAC", "PBM binding z-score": 3.37}
{"sequence": "TTACCAAGGTGAAGGTCGGTGATCCCTCTGTAGA", "PBM binding z-score": 0.428}
{"sequence": "TCATATAGGTAATGCAGGTGAAAGTCGGCATCTA", "PBM binding z-score": 0.862}
{"sequence": "CCTCGGAGGACAGAAGGTCAGAGCCGTCCGCTTT", "PBM binding z-score": 0.934}
{"sequence": "GCTGTTAGGTCAGGTTGGTCAGCTAACGGGTACG", "PBM binding z-score": 0.95}
{"sequence": "CCTTACGGGTCAAGGTTATAGCGCGGGTGGTACG", "PBM binding z-score": 3.22}
{"sequence": "TCTTGTAGATCAAAAGGAGGTTAAGAAAGATCGA", "PBM binding z-score": 0.807}
{"sequence": "AGAAAGAGGTTATACGTAGATCAGGGAAGAAAGT", "PBM binding z-score": 1.4}
{"sequence": "TGAATGAGGTTATGAGATCAGGGAACGTTGCAAA", "PBM binding z-score": 0.987}
{"sequence": "TAGCCTAGGTCATGCGGGCCAGTATCGTGTCGGC", "PBM binding z-score": 2.81}
{"sequence": "CGAACTAGGTCAGAACATGACAGTGAAGGATGAT", "PBM binding z-score": 0.229}
{"sequence": "GCTAGCAGGCCATTTGGGACACTCAATGACGGGC", "PBM binding z-score": -0.447}
{"sequence": "CGTCCTAGGTCAAAGGTCAGTGAAGAGATGACGG", "PBM binding z-score": 5.56}
{"sequence": "TCTCGGAGGACACGAAGGTCAGAACTTTCCAGAG", "PBM binding z-score": 2.18}
{"sequence": "ATATGTAGGTTAAGGGTCACTCAGGTTGGTTCGC", "PBM binding z-score": 5.43}
{"sequence": "AATATAGGGTCATCGTAGGCCAGAGTACGCACAG", "PBM binding z-score": 5.22}
{"sequence": "TGATATAGGTAAACAGGTGAAAGTCCGTAAGTTA", "PBM binding z-score": 0.405}
{"sequence": "TCACGGAGGACACGAAAGGTCAGAGCTCGACATC", "PBM binding z-score": 3.47}
{"sequence": "GGAACGAGGGCATTCGAGTTGGTAGCATGGCGAT", "PBM binding z-score": 2.35}
{"sequence": "TTTCCAAGGTGAGCTGAGGTCGTTGATCCAACTC", "PBM binding z-score": 4.12}
{"sequence": "TCTAGTCGGTCACGGAGGTCACACACGACGGGTA", "PBM binding z-score": 6.56}
{"sequence": "AGAATGAGGTAATACGTAGATCAGGGAAGAAAGT", "PBM binding z-score": -0.148}
{"sequence": "GCTTGTAGCTCAAGGTTAAGAAAGACTAAGCTAA", "PBM binding z-score": -0.0239}
{"sequence": "AAATGTAGGTTATCGGGTCATTCAGTTTGCGCAT", "PBM binding z-score": 5.22}
{"sequence": "CCGACCGGGGCAAAGGTTACCATACTCAGTACGA", "PBM binding z-score": 2.06}
{"sequence": "TTACCAAGGTGAGCTGAGGTCGTTGAACCAACTC", "PBM binding z-score": 4.25}
{"sequence": "ATAGACAGGTGAGTGAAGGTAACTCAGCTGGACG", "PBM binding z-score": 0.0461}
{"sequence": "TCTCGGAGGACAGGAAAGGTCAGAGCTCGACATC", "PBM binding z-score": 2.7}
{"sequence": "GCTTACGGATCAAAGGTTATAGCATGAATAGAAT", "PBM binding z-score": 1.52}
{"sequence": "TCTGCTAGGTCAGTTTGTCAGCTAACGAGCTGCC", "PBM binding z-score": 0.205}
{"sequence": "CAAACTAGGTCAGGAAAGGTCAAAGTCGAATGAC", "PBM binding z-score": 6.31}
{"sequence": "AGAACGAGGGCAATGAGTTGATGGCACGGGTGGC", "PBM binding z-score": 4.7}
{"sequence": "TAGCCTAGGTCATTCAGGAGCCAGTATAGAAAGC", "PBM binding z-score": 2.21}
{"sequence": "TATACAGGGTCAATGGCCAGAGTACGAATGTCGA", "PBM binding z-score": 4.05}
{"sequence": "TCTAGTTGGTCACGGAGGTCACAGACGACGGGTA", "PBM binding z-score": 5.81}
{"sequence": "ATCGAAAGGTCGAGGTGAGTTTAGAGAAAGGGAA", "PBM binding z-score": 4.92}
{"sequence": "TATTGTAGATCAACAGGAGGTTAAGAAAGATCGA", "PBM binding z-score": 0.587}
{"sequence": "TCATATAGGTAAATGCTAGTTGAAAGTCCGATCT", "PBM binding z-score": 1.07}
